# Measured values: PubChem BioAssay (NCATS)
# Records with an inconclusive call do not appear. Calls of active or inactive are those of the source. Calls follow the shape of the dose curve; as a rule, active = well fitted cell-killing curve with a large enough effect; inconclusive = small, poorly fitted or top-dose-only effect; inactive = flat fitted curve, though single readings scatter.
# Assay: qHTS of pediatric cancer cell lines to identify multiple opportunities for drug repurposing: Primary screen for BT-12 cells (AID 1347101); also: nearly all actives have a fitted effect of over 25% in size
# Settings: BT-12 viability, CellTiter-Glo luminescence, 48 h; series mostly up to 57.3 µM
# Procedure, shortened: (§1)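 Cells (500-1,000/well) rested 5 h, then received compounds for 48 h; metabolically active cells were measured by CellTiter-Glo luminescence. Final concentrations spanned up to 46 µM (MIPE, 11-point) or 0.59 nM-46 µM (NPC, 8-point) in primary screens, 11-point in follow-ups.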
# Potency is read from the fitted curve at half-maximal effect.
row,SMILES,Potency
1,C=CC(=O)Nc1cccc(Oc2nc(Nc3ccc(N4CCN(C)CC4)cc3OC)ncc2Cl)c1,34.3 µM (active)
2,COC(=O)Nc1ccc(-c2nc(N3CCOCC3)c3cnn(C4CCN(Cc5cccnc5)CC4)c3n2)cc1,1.09 µM (active)
3,Cc1cc(Nc2ncnc3ccc(-c4ccc(CNCCS(C)(=O)=O)o4)cc23)ccc1Oc1ccn2ncnc2c1,6.85 µM (active)
4,COc1cccc(-c2ccc(NC(=O)C3=C(C(=O)O)CCC3)c(F)c2)c1,19.3 µM (active)

# Assay: qHTS of pediatric cancer cell lines to identify multiple opportunities for drug repurposing: Primary screen for Rh18 cells (AID 1347102); also: nearly all actives have a fitted effect of over 65% in size
# Settings: Rh18 rhabdomyosarcoma viability, CellTiter-Glo luminescence, 48 h; series mostly up to 46 µM
# Procedure, shortened: as §1
row,SMILES,Potency
1,CC(C)=CCCC(C)=CCCC(C)=CCSc1ccccc1C(=O)O,11.8 µM (active)
2,COc1cc(OC2CCN(C)CC2)ccc1Nc1ncc2c(n1)n(C1CCCC1)c(=O)n2C,20.9 µM (active)
3,Fc1cc(-c2cccc3ncc(-c4cnn(C5CCNCC5)c4)nc23)cc(F)c1CN1CCOCC1,20.9 µM (active)
4,Cn1cc(-c2ccncc2)c(-c2ccc(OCc3ccc4ccccc4n3)cc2)n1,inactive
5,Cn1c(=O)n(-c2ccc(C(C)(C)C#N)cc2)c2c3cc(-c4cnc5ccccc5c4)ccc3ncc21,0.209 µM (active)
6,COc1cc2c(Oc3ccc4[nH]c(C)cc4c3F)ncnc2cc1OCCCN1CCCC1,18.7 µM (active)
7,O=C(CCCCCCC(=O)Nc1ccc([C@H]2O[C@@H](CSc3nc(-c4ccccc4)c(-c4ccccc4)o3)C[C@@H](c3ccc(CO)cc3)O2)cc1)NO,10.5 µM (active)
8,CCN1CCN(CC(=O)Nc2ccc(-c3cccc4c(=O)cc(N5CCOCC5)oc34)c3sc4ccccc4c23)CC1,1.18 µM (active)
9,NCC(=O)Nc1ccc(-n2nc(C(F)(F)F)cc2-c2ccc3c(ccc4ccccc43)c2)cc1,26.4 µM (active)
